Screening results (PubChem)
PLK1 PBD block: inhibitors of human PLK1 polo-box domain binding. P53350. Plk1 PBD binding of FITC phosphopeptide, fluorescence polarization. Potency, µM, for the others: max response, negative = inhibition, actives largely listed as inhibitors. hit rate 2.8% among 360,000; also: series mostly up to about 57 µM; % is scaled to controls: 0 for no effect and ±100 for the full control effect; nearly all actives have a fitted effect of over 65% in size
HP1b binding inh: inhibitors of HP1-beta chromodomain binding to methylated histone tails; Potency, µM (doses to about 114 µM), for inactives: at the top dose activity change, negative = inhibition, actives largely listed as inhibitors; AlphaScreen HP1-beta / biotin-H3K9me3 peptide binding; AID 540317; hit rate 0.56% among 390,000; P83916; also: nearly all actives have a fitted effect of over 70% in size
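Compound inhibition of the preformed complex between 50 nM HP1-beta and 50 nM biotinylated H3K9me3 peptide was read by AlphaScreen. Buffer was PBS pH 7.4 with 0.01% Tween-20. Incubations ran 30 min at room temperature, with 10 ug/mL donor/acceptor beads.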
G9a inh: inhibitors of human histone lysine methyltransferase G9a. G9a H3K9 monomethylation, AlphaScreen, 2 h. AID 504332. Q96KQ7. hit rate 8.8% among 350,000. Potency, µM (top dose mostly 102 µM), for inactives: top-dose activity, negative = inhibition, hits mostly inhibitors; also: % is scaled to controls: 0 for no effect and ±100 for the full control effect; nearly all actives have a fitted effect of over 75% in size
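Using a bead-based AlphaScreen, monomethylated H3K9 product from 2 h room-temperature reactions (G9a 20 nM, peptide 500 nM, SAM 20 uM) was detected with 0.5 ug/mL rabbit anti-H3K9me1 antibody.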
Sfp inh: blocks B. subtilis Sfp PPTase activity; Q9F4F7; Biochemical Sfp PPTase activity, qHTS; Potency, µM, inactives show largest response in the series, negative = inhibition, actives largely listed as inhibitors; hit rate 3.5% among 310,000; AID 1490;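 also: the enzyme is Sfp with the accession as filed and its product quenches rhodamine fluorescence; 0% = enzyme reaction without inhibitor and -100% = no enzyme wells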
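With Hepes-Na pH 7.6 buffer containing 10 mM MgCl2, Sfp (15 nM) modified BHQ-2-YbbR (12.5 uM) using rhodamine-CoA (5 uM). Two reads 30 minutes apart at 525/598 nm yielded each well's rate.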
JMJD2A Tudor: inhibitors of human JMJD2A Tudor domain; hit rate 4.4% among 390,000; Potency, µM (highest dose often 114 µM), without a hit: at the highest dose activity change, negative = inhibition, usual class: inhibitors; AlphaScreen JMJD2A-Tudor / H3K4me3 peptide binding; also: % is scaled to controls: 0 for no effect and ±100 for the full control effect; nearly all actives have a fitted effect of over 50% in size
Target sequence (O75164 whole entry, looked up, the tested form may be a part): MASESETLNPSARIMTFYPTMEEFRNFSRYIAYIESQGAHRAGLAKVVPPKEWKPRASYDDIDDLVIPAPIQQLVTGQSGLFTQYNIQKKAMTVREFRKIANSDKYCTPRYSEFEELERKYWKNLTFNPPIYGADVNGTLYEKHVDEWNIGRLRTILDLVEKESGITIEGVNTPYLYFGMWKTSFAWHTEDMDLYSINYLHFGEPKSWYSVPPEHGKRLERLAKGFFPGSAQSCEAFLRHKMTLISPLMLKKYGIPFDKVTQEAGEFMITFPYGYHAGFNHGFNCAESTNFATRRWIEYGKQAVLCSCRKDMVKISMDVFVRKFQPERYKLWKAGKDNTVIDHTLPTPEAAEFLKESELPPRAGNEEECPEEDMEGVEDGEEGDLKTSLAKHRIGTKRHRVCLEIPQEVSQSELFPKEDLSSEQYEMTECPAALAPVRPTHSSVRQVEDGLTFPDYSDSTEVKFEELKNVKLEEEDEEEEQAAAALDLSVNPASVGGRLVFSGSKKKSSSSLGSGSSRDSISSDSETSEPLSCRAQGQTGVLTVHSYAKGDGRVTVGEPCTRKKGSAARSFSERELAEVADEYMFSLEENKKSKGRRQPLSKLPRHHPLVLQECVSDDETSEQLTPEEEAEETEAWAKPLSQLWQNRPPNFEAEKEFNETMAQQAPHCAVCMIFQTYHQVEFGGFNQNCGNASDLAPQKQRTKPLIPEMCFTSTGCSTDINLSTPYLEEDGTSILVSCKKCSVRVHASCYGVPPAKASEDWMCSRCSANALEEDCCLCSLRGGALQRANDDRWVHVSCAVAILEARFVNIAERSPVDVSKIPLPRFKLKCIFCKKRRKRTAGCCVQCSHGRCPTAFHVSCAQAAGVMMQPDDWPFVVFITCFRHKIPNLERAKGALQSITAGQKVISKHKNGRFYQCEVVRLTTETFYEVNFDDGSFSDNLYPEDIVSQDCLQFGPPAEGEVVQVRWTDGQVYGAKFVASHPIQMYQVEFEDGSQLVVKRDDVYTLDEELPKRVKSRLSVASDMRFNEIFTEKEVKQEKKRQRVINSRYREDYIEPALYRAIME
BAZ2B block: inhibitors of human BAZ2B bromodomain; Q9UIF8; AlphaScreen BAZ2B-H3K14Ac peptide displacement; Potency, µM (highest dose often 114 µM), for inactives: at the highest dose activity change, negative = inhibition, usual class: inhibitors; hit rate 4.4% among 360,000; also: % is scaled to controls: 0 for no effect and ±100 for the full control effect; nearly all actives have a fitted effect of over 60% in size
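Multi-concentration screen (max 110 uM) measuring displacement of acetylated histone H3 peptide from BAZ2B by AlphaScreen, using 50 nM protein, 50 nM peptide and 10 ug/mL streptavidin donor plus Ni-chelate acceptor beads.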
The depositor's hits bear a star; u = inconclusive; x = no result shown; [ ] = another dose, or the depositor's remark. An excerpt weighted towards active compounds, which were near 12% of everything screened. Calls follow the shape of the dose curve; as a rule, active = well fitted curve in the direction sought with a large enough effect; inconclusive = small, poorly fitted or top-dose-only effect, or another doubt; inactive = no such curve, though single readings can be large; an effect the other way counts as inactive or inconclusive. Potency is read from the fitted curve at half-maximal effect.

SMILES	PLK1 PBD block	HP1b binding inh	G9a inh	Sfp inh	JMJD2A Tudor	BAZ2B block
Cc1ccc(NC(=O)Cn2c(=O)n(Cc3ccc4c(c3)OCO4)c(=O)c3oc4ccccc4c32)cc1C	x	33.4%	-32.9%[59 µM]	x	-7.3%	u
COc1ccc(OC(C)C(=O)NCc2nc(-c3cccc(C)c3)no2)cc1 (stereo not given)	x	60.4%	13.5%[59 µM]	x	9.0%	1.6%
CCCOc1ccc(-c2cccc(NS(=O)(=O)c3cc(OC)ccc3OC)c2)nn1	x	-23.7%[57 µM]	7.94µM*	x	-23.6%	-3.7%
COc1ccc(/C=N/Nc2nc(Nc3ccccc3)nc(N3CCCC3)n2)cc1	-8.4%	41.4%	10.0%	-3.3%	-15.3%	x
Cc1ccc2c(CN3CCCCC3CCO)cc(=O)oc2c1 (stereo not given)	-1.8%	32.0%	25.1µM*	10.7%	0.3%	3.1%
Cn1c(CC(=O)Nc2ccc(Cl)c(Cl)c2)nnc1SCC(=O)N1CCN(c2ccccc2)CC1	-1.8%	4.3%	6.3%	23.8%	-28.5%	-10.1%
COc1ccc(C2(C)NC(=O)N(CC(=O)Nc3c(C)n(C)n(-c4ccccc4)c3=O)C2=O)cc1 (stereo not given)	1.7%	16.9%	56.2µM*	x	4.1%	-1.7%
CN(Cc1ccccc1)C(=O)CSc1nc2ccccc2n1Cc1ccccc1F	x	48.3%	0.4%[12.7 µM]	x	2.3%	-9.4%
NC(C(=O)O)C1ON=C(Cl)C1O (stereo not given)	-0.4%	44.0%	x	x	79.4µM*	x
CCN(CCCNC(=O)c1c(C)cc(=O)oc1C)c1cccc(C)c1	-6.9%	2.7%	12.6µM*	-22.1%	u	u
COc1ccc(C(=O)CSc2ccc(-c3ccco3)nn2)cc1	-16.3%	21.6%	22.4µM*	15.8µM*	-31.9%	50.1µM*
COc1ccc(N2CCN(c3nc(Nc4ccc(F)cc4)nc(OC)n3)CC2)cc1	x	x	19.0%	4.8%	x	11.0%
CCS(=O)(=O)c1ccc(N)cc1	-3.2%	24.9%	3.98µM*	-25.9%	-24.7%	1.1%
COc1ccc(-n2c(=S)[nH]c3cc(C(=O)N4CCN(c5ccccc5)CC4)ccc3c2=O)cc1	-6.0%	37.6%	-2.4%	13.1%	-6.4%	-10.5%
CCCCC/C=C\C=C\C(O)CCCCCCCC(=O)O (stereo not given)	x	x	x	-1.8%	x	x
CCOC(=O)Cc1ccc(NC(=O)Nc2nnc(N3CCCCC3C)s2)cc1 (stereo not given)	x	20.7%	u	x	-23.8%	-27.0%
Cc1nc2sc3c(c2c(=O)[nH]1)CCCC3	-11.4%	27.1%	31.9%	21.7%	-11.9%	-2.0%
CC(C)c1ccc(CN(Cc2ccco2)c2cnc(S(C)(=O)=O)nc2C(=O)Nc2ccccc2)cc1	x	3.9%	u	x	u	u
CC1(C)SC2C(NC(=O)C(NC(=O)N3CCNC3=O)c3ccccc3)C(=O)N2C1C(=O)O (stereo not given)	x	x	-4.2%[2.33 µM]	11.3%	x	x
CC(=O)c1cccc(NC(=O)c2ccc3c(c2)OCO3)c1	23.8µM*	2.1%	x	17.1%	u	-0.5%
Cc1cccc(NC(=O)/C(C#N)=C\c2cn(CC(=O)O)c3ccccc23)c1	-4.4%	31.0%	39.8µM*	10.3%	-7.0%	u
CC(=O)Nc1ccc(/C(C)=N/NC(=O)c2ccc(F)cc2)cc1	u	-7.3%	7.7%	3.9%	89.1µM*	2.7%
CCCc1cc(=O)n2[nH]c(C)c(-c3ccccc3)c2n1	-6.5%	43.9%	-2.1%	6.0%	-15.3%	2.2%
CCOc1ccc(-c2noc([C@@H]3O[C@H](CO)[C@@H](O)[C@H]3O)n2)cc1	0.3%	x	x	x	x	x
CCOC(=O)C1=NNC(C(=O)c2ccc(C)cc2)C1c1ccc(C)cc1 (stereo not given)	u	-11.9%	79.4µM*	u	-18.8%[57.1 µM]	-2.5%
SMILES	PLK1 PBD block	HP1b binding inh	G9a inh	Sfp inh	JMJD2A Tudor	BAZ2B block
CC1CCC/C(=N\NC(=O)Nc2ccccc2)C1 (stereo not given)	4.7%	29.4%	39.8µM*	5.1%	-0.7%	10.5%
CC(C)C1Oc2ccccc2N(CC(=O)N(Cc2ccncc2)Cc2ccco2)C1=O (stereo not given)	-12.7%	3.6%	u	44.7µM*	-28.5%	-24.8%
O=C(C1CC=CCC1)N1CCN(S(=O)(=O)c2ccc(F)cc2)CC1 (stereo not given)	-13.6%	11.6%	u	x	0.7%	31.1%
CCN(CC)c1cc2c(c3c1ccn3C)C1CCC2C1 (stereo not given)	-6.8%	x	x	x	x	x
Cc1c(S(=O)(=O)N2CCc3ccccc3C2)c(=O)n(C)c(=O)n1C	-16.6%	22.2%	50.1µM*	15.8%	0.7%	10.2%
CC(=O)Nc1ccc(NCN2C(=O)C3C4CCC(C4)C3C2=O)cc1 (stereo not given)	1.5%	15.2%	20.5%	-6.1%	44.4%	5.6%
COc1ccc(C2=NOC3(CC(=O)N(c4ccc5ccccc5c4)C3=O)C2)c(OC)c1 (stereo not given)	-13.7%	-20.4%	u	3.2%	50.1µM*	u
COC(=O)c1c(-c2ccc(Cl)cc2)noc1N1CCN(c2ccc(OC)cc2)CC1	x	16.8%[57 µM]	-41.5%[59 µM]	x	-7.8%	0.5%
COCCN1C(=O)C(=O)/C(=C(/O)c2ccc(S(=O)(=O)N3CCOCC3)cc2)C1c1cccc(OC)c1 (stereo not given)	-9.0%	47.0%	70.8µM*	-20.1%	-14.9%	-3.7%[57.1 µM]
COc1ccccc1CNc1ccnc(-c2cccnc2)n1	x	x	-43.2%[0.501 µM]	-21.8%	x	x
N#Cc1ccc(C(=O)NC2CCCCCCC2)cc1	-26.3%	-5.3%	-8.6%	-10.4%	-12.4%	9.8%
O=C(COC(=O)c1ccccc1Cl)Nc1ccc2[nH]c(=O)[nH]c2c1	-1.5%	2.4%	-34.0%	x	-22.3%	0.6%
CCN(CC)C(=O)CSc1nc2c(sc(=S)n2-c2ccccc2)c(=O)n1-c1ccc(OC)cc1OC	2.99µM*	u	2µM*	22.4µM*	u	-16.2%
CCOc1ccccc1CNC(=O)CCC(=O)N1CCSc2ccccc21	x	33.1%	-26.0%[59 µM]	x	-15.4%	-29.2%
O=C(C[C@@H]1C/C=C\C[C@H](NC(=O)OCC2c3ccccc3-c3ccccc32)C(=O)O[C@H](c2ccccc2)CNC1=O)NCCO	-27.2%	-0.5%	x	x	u	x
CN1CCN(C(c2ccc(C(F)(F)F)cc2)c2ccc3cccnc3c2O)CC1 (stereo not given)	3.77µM*	u	7.94µM*	-2.4%	56.2µM*	39.8µM*
